# HIF act: HIF pathway transcriptional activation. U2OS HRE-luciferase reporter, luminescence; normalized: DMSO 0%, desferrioxamine 100%. activation, % at 7.5 µM (by protocol). 300,000 tested, 0.32% active. AID 1910;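 active = mean activation of at least 10% of the iron chelator positive control signal, with at least half of replicates also reaching 10%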
# Mot1-301 SUMO: blocks SUMOylation pathway, rescuing yeast Mot1-301 growth | growth rescue, % at 18.8 µM | S. cerevisiae Mot1-301 growth rescue, ATP luminescence, 38.5C; percent above DMSO median, 100 means doubled | 320,000 tested, 1% active;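 active = every valid replicate shows activation above 250% relative to neutral control wells; inactive = the rest, any valid replicate at or below 250%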;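 note: OY570 slx delta 5 strain wells were the positive control but not used for scaling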
# AI-2 QS mod: modulates the Vibrio harveyi AI-2 quorum sensing system. 300,000 tested, 0.4% active. Vibrio harveyi JMH597 AI-2 luminescence/OD600 ratio, 9 h; hits give low values; strain lacks LuxN and CqsS sensors; 0 = neutral-control median. activity change, % at 7.5 µM; in the data active = activity change below about -75%, passing the limit was not always enough;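 note: luminescence divided by OD600 gain over 9 h not by final OD600 alone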
# ALR H2O2 inh: blocks human ALR sulfhydryl oxidase activity; 290,000 tested, 3.8% active; AID 485317; inhibition, % (concentration not given with the values); purified ALR, DTT oxidation, H2O2 HRP-luminol luminescence;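 active = mean replicate inhibition above about 79%, with every replicate also reaching it, limit read from the data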
# Target sequence (P55789 whole entry, looked up): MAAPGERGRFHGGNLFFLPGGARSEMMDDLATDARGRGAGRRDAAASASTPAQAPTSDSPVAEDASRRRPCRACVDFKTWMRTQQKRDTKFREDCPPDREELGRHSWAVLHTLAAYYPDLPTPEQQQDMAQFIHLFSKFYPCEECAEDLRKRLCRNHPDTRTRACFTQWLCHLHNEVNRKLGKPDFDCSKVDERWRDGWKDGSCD
# * hit, by the source's call; . = no result given. Shown are actives, neighbours in structure and some others; about 4.8% of the full set was active somewhere.
SMILES,HIF act,Mot1-301 SUMO,AI-2 QS mod,ALR H2O2 inh
O=C(CCc1ccc(O)c(O)c1)NNC(=S)Nc1ccc(Br)cc1Cl,0,-10,7,99*
COc1ccc(CC(=O)N/N=C(/C)CC(=O)N(C)c2ccccc2)cc1,0,-15,-1,-2
CC1CCN(C(=O)COc2ccc(Nc3ccccc3)cc2)CC1,-1,.,12,88*
CCN1C(=O)c2ccccc2Sc2ccc(C(=O)NCCCN3CCCCC3)cc21,0,129,57,-3
CCn1c(SCC(=O)O)nnc1-c1ccc(S(=O)(=O)N2CCCC2)cc1,3,3,26,-4
Cc1cc(C)c2nc(-c3ccccn3)cc(C(=O)NCc3cc(C)n(C)n3)c2c1,0,-2,12,-5
Cc1ccc(S(=O)(=O)N2CCN(S(=O)(=O)N3CCCCC3)CC2)c(C)c1,-1,5,-1,100*
COc1ccc(/C=N/Nc2ccc(C(=O)O)cc2)cc1Br,-1,15,-96*,99*
CC(O/N=C(\N)c1ccccc1)C(=O)Nc1cccc(C(F)(F)F)c1 (configuration not stated),.,-6,.,-1
C/C(=N\Nc1ccc([N+](=O)[O-])cc1)c1ccc(N)cc1,4,149,20,98*
CCCCN(CCCNC(=O)C1CCN(S(=O)(=O)N2CCOCC2)CC1)c1ccccc1,0,18,17,99*
COc1cccc2[nH]c(C(=O)NCc3ccccc3)cc12,0,7,4,.
Oc1ccc(Br)cc1CN1CCCCCCC1,0,112,3,99*
CN(C)c1ccc(/C=C/c2ccc3ccccc3[n+]2C)cc1,7,-1,-92*,98*
Cn1ncc2c(Nc3ccc(O)cc3)nc(Cl)nc21,1,10,7,91*
O=C(NCC(c1ccco1)N1CCc2ccccc21)c1ccccc1Cl (configuration not stated),-2,8,12,98*
CNC(=O)Nc1ccc2nc(C)oc2c1,-1,-1,12,-4
Cc1cc(C)c2c(CC(=O)NC3CCS(=O)(=O)C3)coc2c1 (configuration not stated),0,9,35,-1
Cc1cc(C)nc(Nc2ccc(N3CCCC3)cc2)n1,0,-23,15,34
O=C(CSc1nc2ccccc2o1)N/N=C/c1ccc(O)c(O)c1,2,-1,2,88*
CCn1c(CN2CCCCCC2=O)nnc1SCc1cnc(-c2ccccc2)s1,1,-2,11,99*
Cc1cccc(Nc2nc(-c3ccc(F)cc3)cs2)n1,3,-4,.,-2
CC(=O)c1ccc(NC(=O)C(C)Sc2nnc(C3CCCCC3)o2)cc1 (configuration not stated),0,-12,15,2
CCCn1cc(SCC(=O)Nc2cc(C)on2)c2ccccc21,0,12,9,8
O=c1cc(-c2ccc(O)c(O)c2)oc2c(C3O[C@H](CO)[C@@H](O)[C@H](O)[C@H]3O)c(O)cc(O)c12 (some centres not stated),0,9,20,99*
SMILES,HIF act,Mot1-301 SUMO,AI-2 QS mod,ALR H2O2 inh
CCCN(CC(=O)Nc1cc(Cl)ccc1Cl)C(=O)c1ccccn1,.,6,.,-9
Cc1ccc(NC2CCCN(C(=O)CCc3ccncc3)C2)cc1C (configuration not stated),0,12,22,98*
Cc1ccc(C(CC(=O)O)NC(=O)c2ccc(S(=O)(=O)N3CC(C)OC(C)C3)cc2)cc1 (configuration not stated),.,-10,.,1
O=C(Nc1cccc(F)c1)C1CCCN1C(=O)OCc1ccccc1 (configuration not stated),0,15,12,4
O=C(OCC(=O)N1CCN(c2ccccc2)CC1)c1ccccn1,0,158,18,74
COc1cc(-c2c(C#N)c(=O)[nH]c3c2c(C)nn3-c2ccccc2)ccc1O,0,284,10,99*
CC(C)N1CCC(N2CCN(C3CCCCC3)CC2CCO)CC1 (configuration not stated),0,216,3,-3
COc1cc(NS(=O)(=O)c2ccc(NC(=O)NC3CCCCC3)cc2)nc(OC)n1,0,27,13,98*
CC(=O)c1cccc(NC(=O)NC(C)c2ccc3c(c2)OCO3)c1 (configuration not stated),-1,-2,1,2
CCC(=O)Nc1nc(C)c(-c2csc(Nc3cccc(C(=O)O)c3)n2)s1,-2,-3,11,88*
CCOc1cccc(/C=C(/C#N)c2nc3ccccc3[nH]2)c1OCC(=O)O,1,-3,3,98*
CC(=O)c1cccc(OCc2cc(C(=O)N(C)C(C)c3ccccn3)no2)c1 (configuration not stated),0,18,2,-2
Cc1ccc(NC(=O)CSc2ncc(S(=O)(=O)c3ccccc3)c(=O)[nH]2)cc1C,0,1,8,100*
CCOC(=O)c1cnc2c(C)c(Cl)ccc2c1NCCCN1CCOCC1,2,-6,7,2
O=C1c2c(O)cc(O)cc2O[C@H](c2ccc(O)cc2)[C@H]1O,0,-2,10,87*
Oc1ccccc1-c1n[nH]c(=S)n1Cc1ccco1,-1,1,-3,91*
N#CC(C#N)=Cc1cc2ccccc2nc1N1CCOCC1,0,-9,23,95*
COc1cc(/C=C/C(=O)OCC(=O)N2CCC(C)CC2)ccc1O,0,-1,25,99*
CC(C)=CCN1CCN(Cc2cc(CC(C)C)n[nH]2)CC1CCO (configuration not stated),0,-1,14,-6
C[n+]1ccc(/C=C/c2c[nH]c3ccc(F)cc23)cc1,-45,0,1,31
CCCCc1cc(=O)oc2cc(OCC(=O)NCc3ccccn3)ccc12,0,322*,.,1
COc1cc(C)c(COc2ncnc3ccccc23)cc1OC,0,12,14,-2
CCCc1nnc(NS(=O)(=O)c2ccc(OC)cc2)s1,-1,774*,37,72
CN(C(=O)CSc1nc(O)cc(=O)n1C1CCCC1)c1ccccc1,0,129,-1,98*
Cc1cc(C)n(-c2ccc(C(=O)Nc3nc4ccccc4s3)cc2)n1,4,1,-16,-4
SMILES,HIF act,Mot1-301 SUMO,AI-2 QS mod,ALR H2O2 inh
CC1(C)CC(=O)C(C(C2=C(O)CC(C)(C)CC2=O)c2ccc(Br)s2)C(=O)C1 (configuration not stated),0,-1,13,98*
CC(=O)Nc1cccc(-c2csc(NCc3ccccc3)n2)c1,-10,7,-35,67
CC(OC(=O)C1CCCCC1)C(=O)Nc1ccc(S(N)(=O)=O)cc1 (configuration not stated),.,-31,.,.
Cc1ccc(N2C(=O)CC(Sc3cccs3)C2=O)cc1 (configuration not stated),0,320*,-17,56
Cc1ccccc1NC(=O)CSc1nc2ccccc2c(=O)n1C,-1,1,4,-8
COc1cccc(C2Nc3ccccc3NC3=C2C(=O)CC(C)(C)C3)c1OC (configuration not stated),-1,-11,21,99*
Cc1cc(SCC(=O)NCC(c2cccs2)N2CCOCC2)c(C)cc1Br (configuration not stated),0,-11,13,-4

# Bioassay records as filed in PubChem BioAssay.
